From PubChem
PTEN del growth: growth suppressors of cells with PTEN tumor suppressor deletion; AID 827; HCT116 PTEN-null viability, CellTiter-Glo, 60 h; stronger effect = lower value; viability, % at 10 µM; 1.2% of 140,000 active;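 active means viability at or below a set limit, 4 SD under the median of all tested compounds, cut at about 3.7% in these data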;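 further: PTEN knockout HCT116 line with beta catenin targeted HCT116 as companion control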
L major viab: inhibitors of Leishmania major promastigote growth | 9% of 200,000 active | Leishmania major promastigotes, resazurin fluorescence viability | inhibition, % at 10 µM; in the data active means inhibition above about 50%;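 further: promastigotes grown with compound for 44 hours at 28 °C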
ROMK mod: human ROMK K+ channel modulation, primary screen | Tet-inducible ROMK, thallium flux fluorescence; actives lie on both sides | B-score at 10 µM | 2% of 130,000 active;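 active means signal ratio slope over the read window, or its plate-corrected B-score, at least 3 SD from the plate mean, either direction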;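 further: B-score of the F/F0 ratio slope over 7 to 12 s after thallium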
p97 ATPase inh: human p97 ATPase inhibition; 0.42% of 220,000 active; AID 1481; recombinant p97 ATPase, Kinase-Glo ATP luminescence, 3 h; inhibition, % at 8 µM; P55072; in the data active means inhibition above about 15%
Target sequence (P55072 whole entry, looked up): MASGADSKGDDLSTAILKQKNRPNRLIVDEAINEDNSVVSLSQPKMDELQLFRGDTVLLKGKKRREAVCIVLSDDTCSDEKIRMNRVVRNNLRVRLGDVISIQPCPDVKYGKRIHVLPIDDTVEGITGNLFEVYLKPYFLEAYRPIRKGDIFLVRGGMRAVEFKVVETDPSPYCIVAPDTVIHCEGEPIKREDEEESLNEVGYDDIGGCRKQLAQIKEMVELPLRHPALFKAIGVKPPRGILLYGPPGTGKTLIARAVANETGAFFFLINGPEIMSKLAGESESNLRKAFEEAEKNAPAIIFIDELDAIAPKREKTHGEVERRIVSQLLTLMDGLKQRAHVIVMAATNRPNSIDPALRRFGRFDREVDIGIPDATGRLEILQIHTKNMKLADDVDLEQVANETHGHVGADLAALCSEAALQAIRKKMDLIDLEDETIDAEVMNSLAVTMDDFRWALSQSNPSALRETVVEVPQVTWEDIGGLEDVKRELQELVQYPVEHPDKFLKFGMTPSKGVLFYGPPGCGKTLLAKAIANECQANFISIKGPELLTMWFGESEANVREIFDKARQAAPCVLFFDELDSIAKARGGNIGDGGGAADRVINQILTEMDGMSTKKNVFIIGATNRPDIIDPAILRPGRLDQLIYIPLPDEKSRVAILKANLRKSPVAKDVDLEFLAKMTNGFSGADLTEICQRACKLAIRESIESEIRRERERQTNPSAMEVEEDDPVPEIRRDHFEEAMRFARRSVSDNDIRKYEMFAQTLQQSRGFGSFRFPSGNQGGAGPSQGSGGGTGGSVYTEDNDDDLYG
bCat KO growth: beta-catenin-lacking colon tumor cell growth suppression. HCT116 beta-catenin knockout viability, CellTiter-Glo, 60 h; stronger effect = lower value. 1.5% of 140,000 active. AID 818. viability, % at 10 µM;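 active means viability at or under a set limit, the compound median less 4 SD, cut at about 6% in these data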
Insulin prom inh: TRM-6 insulin promoter activity inhibition | TRM-6 cells (human fetal islet line), insulin promoter-eGFP reporter, imaging; reporter expression induced with tamoxifen | inhibition, % at 2 µM | 0.9% of 130,000 active | AID 1273;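 active means inhibition above the mean plus 3 SD, with well images judged a real hit on visual review, cut at about 60% in these data, passing the limit was not always enough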
Each line names hits and unclear results; the compound was inactive in the other large screens. In the library only some 10% were active in any assay of this set; here they are far more common.

CC(C)Cc1cc(CN2CCC(CO)(Cc3ccccc3)CC2)[nH]n1	none (no result: PTEN del growth, L major viab, ROMK mod, bCat KO growth, Insulin prom inh)
O=C1C=CCC(/C=C/c2ccccc2)O1 (centres undefined)	bCat KO growth 4.3
CC1=CC(=C2C(=O)c3ccccc3C2=O)C=C(C)O1	none (no result: ROMK mod)
C[C@@H]1NC(=O)c2cc([N+](=O)[O-])cc(I)c2NCCCC[C@@H](C(N)=O)NC(=O)[C@H](CC(N)=O)NC1=O	none
Cc1ccc(-c2csc(NC(=O)CCNC(=O)c3ccc(Cl)cc3)n2)cc1	none (no result: PTEN del growth, bCat KO growth, Insulin prom inh)
O=C(CCl)N1N=C(c2cccs2)CC1c1ccco1 (centres undefined)	L major viab 96 (no result: PTEN del growth, bCat KO growth, Insulin prom inh)
CCOC(=O)c1nn(-c2ccccc2)c2nnc(Cc3ccc(C)cc3)c(=O)n12	Insulin prom inh 77
CC(C)(C)N(NC(=O)OCc1ccccc1)C(=O)c1ccccc1Cl	none
Cn1c(=O)n(Cc2ccccc2)c(=O)c2c1nc1n2CCCN1CCc1ccccc1	L major viab 100
COc1ccc(NC(=O)N2CCC(n3cnc4ccccc43)CC2)cc1	none (no result: PTEN del growth, bCat KO growth, Insulin prom inh)
CC(C)(C)n1nnnc1C(c1cccc(C(F)(F)F)c1)N1CCC(O)CC1 (centres undefined)	none (no result: PTEN del growth, bCat KO growth, Insulin prom inh)
CCOC(=O)c1c(C)oc2c(CN3CCN(C)CC3)c(Br)c(OC)c(O)c12	L major viab 100.4
C#CC(C)(CC)NC(=O)c1cc2cccc(CC=C)c2oc1=O (centres undefined)	none (no result: PTEN del growth, bCat KO growth)
COC(=O)COc1cccc(NC(=O)c2cccc(C)c2)c1	none (no result: PTEN del growth, bCat KO growth)
Cn1nccc1C(=O)Nc1ccn(C23CC4CC(CC(C4)C2)C3)n1	L major viab 52.9 (no result: ROMK mod)
Cc1nc(/C=C/c2ccccc2)[nH]c(=O)c1-c1ccccc1	none
Nc1c(-c2ccccc2)nc(Cl)nc1-c1ccccc1	none (no result: Insulin prom inh)
Cc1cc(Nc2ccc3c(c2)OCCO3)c2cccc(C)c2n1	L major viab 85
CCNc1nc(NCC)n2c(SCC(=O)Nc3ccccc3[N+](=O)[O-])nnc2n1	none (no result: Insulin prom inh)
Cc1cc(Br)ccc1SCC(=O)OCC(=O)N1CCN(C(=O)c2ccco2)CC1	none (no result: ROMK mod, Insulin prom inh)
COc1ccc(C(=O)N[C@H](C(=O)N2CCN(c3ccccc3F)CC2)C(C)C)cc1	none (no result: PTEN del growth, bCat KO growth)
O=C(Cn1c(=O)oc2cc(S(=O)(=O)N3CCCC3)ccc21)N1CCc2ccccc2C1	L major viab 100 (no result: ROMK mod, Insulin prom inh)
CCOC(=O)C1=C(C)NC(C)=C(C(=O)OCC)C1c1cc(N)ccc1OC(F)F	L major viab 54.7
C=C(C)COc1ccc(-c2n[nH]c(C)c2Oc2ccccc2OC)c(O)c1	L major viab 75.8
Cc1c(Cl)cccc1NC(=O)[C@@H](NC(=O)c1ccccc1Cl)C(C)C	L major viab 73.3
Cc1ccc(C)c(NC(=O)c2ccc(S(=O)(=O)C(F)F)cc2)c1	none (no result: ROMK mod, Insulin prom inh)
CCOC(=O)c1[nH]c2c(c1C)C(=O)CC(c1ccc(OC)c(OC)c1)C2 (centres undefined)	none
O=C(CCn1cccc1)NCc1ccc2c(c1)OCO2	none
COc1ccc(-c2nc(-c3cccs3)c(-c3cccs3)[nH]2)cc1OC	L major viab 100.1
O=C(CC1COc2ccccc2O1)NCc1ccccc1 (centres undefined)	none
COc1ccc(CC(=O)N2CCC(Nc3nc4ccccc4n3Cc3ccc(F)cc3)CC2)cc1	ROMK mod -4
COc1ccccc1N1CCN(C(CNC(=O)c2ccco2)c2cccnc2)CC1 (centres undefined)	L major viab 81 (no result: ROMK mod, Insulin prom inh)
COC(=O)N/N=C/c1ccc(-c2cccc(Cl)c2)o1	L major viab 61
C/C(Cn1nc([N+](=O)[O-])cc1C)=N\NC(=O)c1ccc(C(C)(C)C)cc1	Insulin prom inh inconclusive
CCOC(=O)N1CCC(NC(=O)c2sc(-n3cccc3)nc2C)CC1	none
O=[N+]([O-])c1c(NCCCO)cc(Sc2nc3ccccc3s2)c2nonc12	PTEN del growth 3.6, bCat KO growth 2.3 (no result: ROMK mod)
O=C(COC(=O)c1cccnc1)Nc1ccc2c(c1)OCO2	none (no result: PTEN del growth, bCat KO growth, Insulin prom inh)
Cc1cc(C)c(C)c(OC(=O)c2sc(Cl)nc2C)c1	PTEN del growth 2.3, bCat KO growth 1.7 (no result: ROMK mod)
O=C(NCc1ccccc1)N[C@@H](Cc1c[nH]c2ccccc12)C(=O)O	Insulin prom inh 75 (no result: ROMK mod)
CCS(=O)(=O)c1ccc(N=Nc2ccc(O)c3ncccc23)c(OC)c1	L major viab 99.9 (no result: PTEN del growth, bCat KO growth)
Oc1c(Br)cc(Br)cc1C=Nc1ccc2c(c1)OCCO2	none (no result: PTEN del growth, bCat KO growth, Insulin prom inh)
Fc1cccc2sc(Nc3nc4ccccc4s3)nc12	none
CC(C)OC(=O)NS(=O)(=O)c1cccc([N+](=O)[O-])c1	none (no result: PTEN del growth, bCat KO growth)
N#C/C(=C\c1cccc(O)c1)C(=O)Nc1ccc2c(c1)OCCO2	none (no result: PTEN del growth, L major viab, ROMK mod, bCat KO growth, Insulin prom inh)
O=C(Nc1ccn(Cc2ccccc2F)n1)c1ccc(COc2ccccc2Cl)cc1	bCat KO growth 5.9
CC1(C)CC(=O)C2=C(C1)Nc1cc3c(cc1C2c1ccc(F)cc1)OCO3 (centres undefined)	L major viab 100 (no result: ROMK mod)
O=C(CN1CCN(c2ccc(O)cc2)CC1)Nc1ccc(SC(F)F)cc1	L major viab 57
COc1ccc2nc(NC(=O)C3CCN(S(=O)(=O)c4cccnc4)CC3)sc2c1	L major viab 54 (no result: ROMK mod, Insulin prom inh)
COC(=O)c1nnn(-c2nonc2N)c1CSc1nnc(N)s1	none (no result: PTEN del growth, bCat KO growth)
CCc1ccc2[nH]c(=O)c(CN(Cc3nnnn3C3CCCC3)C3CCCCC3)cc2c1	PTEN del growth 1.6, bCat KO growth 1.8
COc1cccc2c1C(=O)c1c(O)c3c(c(O)c1C2=O)C[C@@](O)(C(C)=O)C[C@@H]3O[C@H]1C[C@H](N)[C@H](O)[C@H](C)O1	PTEN del growth 0.8, L major viab 100.3, bCat KO growth 0.8 (no result: ROMK mod)
CCCCc1ccc(NC(=O)COc2ccc(C(=O)Nc3ccccc3OC)cc2)cc1	L major viab 72
COc1ccc(NC(=O)CN(C)CC(=O)Nc2cccc(S(=O)(=O)N(C)c3ccccc3)c2)cc1	L major viab 81.4 (no result: PTEN del growth, bCat KO growth, Insulin prom inh)
O=C(Nc1cc2c3c(c1)C1CCCC1CN3CC1CCCC21)c1ccccc1 (centres undefined)	L major viab 97 (no result: Insulin prom inh)
Cc1ccc(S(=O)(=O)N2CCC[C@H]2C(=O)OC(C)C(=O)Nc2ncc(Cl)cc2Cl)cc1 (some centres undefined)	none (no result: ROMK mod)
CC(C)c1nc(N2CCOCC2)c(C#N)c2c1CCC2	none
O=c1[nH]c(=S)n(C2CCCCC2)c(O)c1C=NCCN1CCOCC1	none (no result: PTEN del growth, L major viab, ROMK mod, bCat KO growth, Insulin prom inh)
COc1ccc(OC)c(C(=O)CSc2nnc(-c3ccc(OC)c(OC)c3)o2)c1	none
Oc1cccc(/C=N/Nc2cc(N3CCOCC3)nc(N3CCOCC3)n2)c1	L major viab 61
COc1ccccc1NC(=O)C1=C(C)NC(SCC(=O)Nc2ccc(C(=O)O)cc2)=C(C#N)C1c1cccs1 (centres undefined)	none (no result: PTEN del growth, L major viab, ROMK mod, bCat KO growth, Insulin prom inh)
CC(C)Oc1cccc(C(=O)Nc2ccc(Br)cc2F)c1	none
Cc1ccccc1-n1c(SCC(=O)NC(N)=O)nc2sc(-c3ccccc3)cc2c1=O	L major viab 61
CC(C)C(=O)N1CCC(CN=Cc2c(O)n(C3CCCCC3)c(=O)n(C3CCCCC3)c2=O)CC1	L major viab 100
O=C(Nc1ccc2c(c1)OCCO2)c1ccc(Br)s1	L major viab 54 (no result: ROMK mod)
CC(C)S(=O)(=O)c1nsc2nc(=O)c(/C=C3\C=Nc4ccccc43)c(N)n12	none (no result: PTEN del growth, bCat KO growth)
CSc1cccc(NC(=S)N2CCC(N(C)C3CCCC3)CC2)c1	L major viab 85 (no result: PTEN del growth, bCat KO growth)
